Measured values as given in PubChem BioAssay AID504710 (Sanford-Burnham Center for Chemical Genomics, 2011).
Values joined by “and” are separate entries in the source; they are usually repeats but may differ in a detail not shown here. Equal values may be shown once. Active and inactive are the calls of the source.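 How the source made its calls: active means inhibition reaching about 16% in any single replicate (limit read from the data); inactive means the rest.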

Target: Hexokinase HKDC1 (Homo sapiens) (UniProt Q2TB90)
Assay: compounds lowering human HKDC1 activity – biochemical, single concentration, confirmation (AID 504710)
Details: recombinant HKDC1, G6PDH/diaphorase/resazurin fluorescence; at 20 µM; stronger effect = higher value

Sequence of Hexokinase HKDC1 (Homo sapiens) (Q2TB90 whole entry, looked up): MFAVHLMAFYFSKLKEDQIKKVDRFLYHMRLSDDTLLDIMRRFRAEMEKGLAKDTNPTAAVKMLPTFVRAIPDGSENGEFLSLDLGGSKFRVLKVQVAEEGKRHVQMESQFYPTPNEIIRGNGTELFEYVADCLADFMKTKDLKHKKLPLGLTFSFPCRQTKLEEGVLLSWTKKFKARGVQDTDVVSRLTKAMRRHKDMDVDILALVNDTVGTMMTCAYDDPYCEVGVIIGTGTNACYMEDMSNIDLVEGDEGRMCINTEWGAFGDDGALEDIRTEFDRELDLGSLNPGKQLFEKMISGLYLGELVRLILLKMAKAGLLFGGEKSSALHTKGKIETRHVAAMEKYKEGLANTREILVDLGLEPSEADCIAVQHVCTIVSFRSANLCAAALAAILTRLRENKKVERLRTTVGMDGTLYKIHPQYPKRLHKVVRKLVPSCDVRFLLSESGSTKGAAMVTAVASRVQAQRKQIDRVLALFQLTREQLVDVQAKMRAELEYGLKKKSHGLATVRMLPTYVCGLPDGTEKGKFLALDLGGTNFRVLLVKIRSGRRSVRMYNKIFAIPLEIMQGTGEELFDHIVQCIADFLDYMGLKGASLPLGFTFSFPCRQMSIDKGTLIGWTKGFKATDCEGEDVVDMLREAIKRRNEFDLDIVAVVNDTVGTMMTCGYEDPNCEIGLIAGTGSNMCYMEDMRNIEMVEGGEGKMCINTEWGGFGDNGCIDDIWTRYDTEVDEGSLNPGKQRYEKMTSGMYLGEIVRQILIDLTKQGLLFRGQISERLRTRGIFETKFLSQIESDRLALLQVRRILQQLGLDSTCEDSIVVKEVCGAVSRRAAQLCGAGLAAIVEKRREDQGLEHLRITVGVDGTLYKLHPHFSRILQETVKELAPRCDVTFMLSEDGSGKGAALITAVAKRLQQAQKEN

Structure (SMILES) | inhibition
CC(=NNC(=S)Nc1cccc(Cl)c1)c1ccccn1 | -63.5% (inactive)
O=C1C=C(N2CCOCC2)c2ccccc2C1=O | 79.4% (active)
COC1=CC(=O)C(C2CC(=O)c3c(O)cc(O)cc3O2)=CC1=O (configuration not stated) | 39.8% (active)
COc1cc(N=c2ssnc2Cl)c(OC)cc1Cl | -58.8% (inactive) and -56.9% (inactive)
Cc1cc(C)c(S(=O)(=O)/N=C2\C=C(Nc3ccc(C(=O)O)cc3)C(=O)c3ccccc32)c(C)c1 | 39.5% (active)
NC1=C(Cl)C(=O)c2ccc(S(N)(=O)=O)cc2C1=O | -42.9% (inactive)
O=C1C(Nc2ccccc2)=C/C(=N/S(=O)(=O)c2cccs2)c2ccccc21 | 65% (active)
CCOc1ccc(/C=C2/SC(=S)N(CCC(=O)Nc3ccc(C(=O)O)cc3)C2=O)cc1 | -41.5% (inactive)
CCOC(=O)CSc1nc2ccc(C)cc2n2cnnc12 | 63.8% (active)
COc1cc(/C=C2/C(=O)NN(c3ccc(Cl)c(Cl)c3)C2=O)cc([N+](=O)[O-])c1O | 33.1% (active)
O=C(O)c1ccc(NC2=C(Cl)C(=O)c3ccccc3C2=O)cc1 | -94.3% (inactive)
CCOc1ccccc1Nc1nnc(SCc2nnc(-c3cc(OC)c(OC)c(OC)c3)o2)s1 | 44.7% (active)
CCc1nc2sc3c(=O)[nH]cnc3c2c2c1CSC(C)(C)C2 | 30.5% (active)
CCN(CC)CCNc1cc(C)nc2c1C(=O)C(=O)C=C2N1CCCCC1 | 57.9% (active)
Cn1c(-c2ccccc2)c(C(=O)CC#N)c2ccccc21 | -42% (inactive)
Clc1ccc(N=c2ssnc2Cl)nc1 | -79.7% (inactive)
S=C(NN=C(c1ccccc1)c1ccccn1)N(Cc1ccccn1)Cc1ccccn1 | -59.4% (inactive)
Cc1cccc2c(N=NC(=O)c3ccc(NS(=O)(=O)c4cccs4)cc3)c(O)[nH]c12 | 63.2% (active)
Cc1cc(C2=NNC(=Nc3ccc(S(=O)(=O)N4CCOCC4)cc3)SC2)c(C)n1CC1CCCO1 (configuration not stated) | -55.8% (inactive)

Structure (SMILES) | inhibition
CC(NNC(=S)N1CCN(c2ccccn2)CC1)c1nccc2ccccc12 (configuration not stated) | -74.7% (inactive)
CC(C)c1nc2oc3c(NCC4CCCO4)ncnc3c2c2c1COC(C)(C)C2 (configuration not stated) | 62.8% (active)
Cc1ccc(-n2c3nc(=O)[nH]c(=O)c-3cc3cc([N+](=O)[O-])ccc32)cc1C | 65.3% (active)
O=C1c2ccccc2-c2onc3ccc(Oc4ccccc4)c1c23 | 28.2% (active)
NC(=NCCCCCCN=C(N)/N=C(\N)Nc1ccc(Cl)cc1)/N=C(\N)Nc1ccc(Cl)cc1 | 49.3% (active) and 46.4% (active)
Cc1nc(COC(=O)c2cc(O)c3ccccc3c2O)cs1 | 39.5% (active)
Cc1[nH]c2ccccc2c1C1=CC(=O)C=CC1=O | 52.9% (active)
COc1ccc2cc(CCNC(=O)c3ccc(S(=O)(=O)N4CCCC4)cc3)c(=O)[nH]c2c1 | 59.8% (active)
Cc1ccccc1N=C1NN=C(c2ccccc2F)CS1 | -40.3% (inactive)
Cc1cc(C)n2nc(SCc3nnc(SCc4ccccc4C)s3)nc2n1 | 69.2% (active)
COC1(NS(=O)(=O)c2ccc(Br)cc2)C(C)=CC(=O)C=C1C | 26.3% (active)
O=C1NC(=S)N/C1=C/c1cc2c(cc1[N+](=O)[O-])OCO2 | -36.6% (inactive)
COc1ccccc1NC(=S)NN=C(C)c1ccccn1 | -61% (inactive)
O=S(=O)(Nc1cc(Sc2ncn[nH]2)c(O)c2ccccc12)c1ccccc1 | 48.4% (active)
CC(=O)N(C1=C(Cl)C(=O)c2ccccc2C1=O)C1CCCCC1 | 78.2% (active)
COc1ccc(S(=O)(=O)Nc2cc(SCC(=O)O)c(O)c3ccccc23)cc1 | 47.2% (active)
CCOC(=O)C1=C(Cc2ccc(OC)cc2)C(=O)c2ccccc2C1=O | 55.8% (active)
CC(C)(C=O)C1=CC(=O)c2ccccc2C1=O | 41.2% (active)
